Rows were chosen to be rich in hits. Some 3.4% of all compounds tested hit in one or more screens of this group.
FBW7 activator: activators of human E3 ligase FBW7 | normalized activity (activation), % at 26.1 µM | actives 0.13% (n = 650,000) | AID 1259310 | Q969H0 | AlphaScreen FBW7–phospho-cyclin E peptide binding, activator screen; in the data active = normalized activity above about 1.9%;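 note: purified mutant Fbw7 with reduced substrate affinity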
TEAD-YAP inh: TEAD-YAP interaction inhibition. HEK-TIYL cells, TEAD-Gal4/YAP UAS-luciferase luminescence. inhibition, % at 9.12 µM. actives 1.4% (n = 640,000). AID 1259422; in the data active = inhibition above about 32%
GPR151 ag: activators of human GPR151. Q8TDV0. PathHunter beta-arrestin GPR151 cells, luminescence. activation, % at 11.2 µM. actives 1% (n = 650,000). AID 1508602; in the data active = activation above about 4.9%
MITF primary: human MITF inhibition, primary screen | inhibition, % at 2.6 µM | actives 0.91% (n = 650,000) | O75030 | AlphaScreen MITF homodimerization, bead proximity signal | AID 1259374; in the data active = inhibition above about 50%
Target sequence (O75030 whole entry, looked up): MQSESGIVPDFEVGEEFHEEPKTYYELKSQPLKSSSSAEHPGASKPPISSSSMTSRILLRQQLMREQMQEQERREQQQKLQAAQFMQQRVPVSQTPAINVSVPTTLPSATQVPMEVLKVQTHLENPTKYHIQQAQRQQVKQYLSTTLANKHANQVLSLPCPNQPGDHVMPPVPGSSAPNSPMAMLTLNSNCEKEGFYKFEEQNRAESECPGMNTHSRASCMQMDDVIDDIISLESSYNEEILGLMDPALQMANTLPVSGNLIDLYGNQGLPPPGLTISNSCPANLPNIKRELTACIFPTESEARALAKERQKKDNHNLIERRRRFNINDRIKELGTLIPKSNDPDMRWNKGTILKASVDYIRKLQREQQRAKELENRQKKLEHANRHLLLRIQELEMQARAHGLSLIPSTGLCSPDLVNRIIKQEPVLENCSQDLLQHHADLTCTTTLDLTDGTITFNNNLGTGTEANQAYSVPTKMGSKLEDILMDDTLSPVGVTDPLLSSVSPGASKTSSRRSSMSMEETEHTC
MITF confirm: confirmation of human MITF inhibitors | shares compounds with MITF primary | AlphaScreen MITF homodimerization, biotin/His-MITF beads | inhibition, % at 2.6 µM | actives 16% (n = 4,700);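 active = inhibition above a cutoff derived from the DMSO control wells, cut at about 28% in these data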;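 note: inhibitors lower the bead chemiluminescence by keeping MITF from dimerizing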
AlphaScreen intf2: optically interferes with AlphaScreen signal; shares compounds with MITF primary; LysRS AlphaScreen counterscreen, signal interference, triplicate; inhibition, % at 2.6 µM; actives 7.6% (n = 4,700); AID 1259376;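 active = inhibition above a cutoff derived from the DMSO control wells, cut at about 30% in these data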
Hits are given with their value; i = inactive; nt = no result given.

SMILES | FBW7 activator | TEAD-YAP inh | GPR151 ag | MITF primary | MITF confirm | AlphaScreen intf2
Cc1ccccc1/C=C1\N=C(c2cc(C3=N/C(=C/c4ccccc4C)C(=O)O3)cc(C3=N/C(=C/c4ccccc4C)C(=O)O3)c2)OC1=O | i | i | i | 59 | 46 | i
COC(=O)C1=C(C(=O)OC)SC(=C2C(=S)C(C)(C)N(C(=O)Cc3cccc4ccccc34)c3ccccc32)S1 | i | i | i | i | nt | nt
CCOC(=O)CC(=O)CSc1nc2c(cc1C#N)CN(C)CC2 | i | i | i | 53 | i | i
O=C(CNC1CCCCCC1)Nc1ccccc1N1CCCCC1 | i | i | i | i | nt | nt
O=C(c1cn(-c2ccccc2)nc1C12CC3CC(CC(C3)C1)C2)N1CCOCC1 | i | i | i | 59 | i | i
Cn1c(/C=C/c2ccccc2)c([N+](=O)[O-])c(=O)n(C)c1=O | i | i | i | i | nt | nt
CC(C)CNC(=O)C(=O)NCC1OCCCN1S(=O)(=O)c1ccc(Cl)cc1 (stereo not drawn) | i | i | i | 64 | i | i
COc1cccc(NC(=O)C(=O)NCCN(C)C)c1 | i | i | i | i | nt | nt
COc1ccc(Nc2nnc(SCC(=O)C(C)(C)C)s2)cc1 | i | i | i | i | nt | nt
Fc1ccccc1-c1nnc2sc(/C=C/c3cccs3)nn12 | i | i | i | i | nt | nt
CC(=O)NC1(c2ccccc2F)CCN(C(=O)CCC(=O)O)CC1 | i | i | i | 76.5 | i | i
CCc1ccc(NC(=O)CSc2nc3n[nH]c(C)c3c(=N)n2-c2cccc(C)c2)cc1 | i | i | i | i | nt | nt
COc1ccc(CN2CCN(C3CCC(c4ccccc4)CC3)CC2)c(OC)c1 (stereo not drawn) | i | i | i | 58 | i | i
Cc1cc(C)cc(N=C2NC(=O)/C(=C/c3ccc(-c4ccc([N+](=O)[O-])cc4Cl)o3)S2)c1 | i | i | i | i | nt | nt
COc1ccc(S(=O)(=O)N2CC(C(=O)O)Oc3ccccc32)cc1 (stereo not drawn) | i | i | i | i | nt | nt
COc1ccc(-c2nnc(SCC(=O)N(C)C)n2C)cc1OC | i | i | i | i | nt | nt
Cc1ccc(C)c(OCC(=O)N/N=C\c2cccn2C)c1 | i | i | i | i | nt | nt
Cc1nc(C)n(-c2ccc(Nc3nccc(-c4cc(F)cc(N5CCCC5)c4)n3)cc2)n1 | i | i | i | i | nt | nt
CN(Cc1ccon1)C1CCC(=O)N(Cc2ccc(F)cc2F)CC1 (stereo not drawn) | i | i | i | i | nt | nt
CN(C)CCNC(=O)c1ccc(Sc2ccccc2Cl)c([N+](=O)[O-])c1 | i | i | i | i | nt | nt
Cc1cc(NC(=O)C(C)NCCCN(C)C)no1 (stereo not drawn) | i | i | i | 63 | i | i
COc1ccc(Br)cc1CN(C)CCc1ccccn1 | i | i | i | i | nt | nt
COCCN1C(=O)c2ccccc2C(C(=O)Nc2ccc(OC)c(OC)c2)C1c1ccc(F)cc1 (stereo not drawn) | i | i | i | i | nt | nt
CCOc1cc(CN2CCN(Cc3ccc(Cl)cc3)CC2)ccc1OC | i | i | i | 61.3 | i | i
O=C(N1CCN(Cc2ccccc2)CC1)C12CC3CC(CC(O)(C3)C1)C2 | i | i | i | 53 | i | i
SMILES | FBW7 activator | TEAD-YAP inh | GPR151 ag | MITF primary | MITF confirm | AlphaScreen intf2
COC(=O)CSCC(=O)Nc1cc(C)cc(C)c1 | i | i | i | i | nt | nt
COc1ccc(C)cc1NC(=O)CNCc1ccco1 | i | i | i | 53 | i | i
COc1ccc(-n2c(SCC(=O)/C(C#N)=C(\C)N)nc3ccccc32)cc1 | i | i | i | 69.8 | i | i
CC1CCCN(C(=O)C2CCN(Cc3cccc(Br)c3)CC2)C1 (stereo not drawn) | i | i | i | 62 | i | i
OCCN1CCN(Cc2ccc(Br)s2)CC1 | i | i | i | 59 | i | i
O=C1NC(=O)N(C2CCCCC2)C(=O)/C1=C/c1ccco1 | i | i | i | i | nt | nt
Cc1cccc(N2C(=O)C3C4C=CC(O4)C3C2=O)c1C (stereo not drawn) | i | i | i | 51 | i | i
CC(C)N(Cc1cnn(C)c1)C(=O)CCc1nnc(CCCc2ccccc2)o1 | i | i | i | i | nt | nt
Fc1ccc(CN2CCN(C3CC4CCC3C4)CC2)cc1 (stereo not drawn) | i | i | i | 79 | i | i
CCCN(CCC)C(=O)c1cccc(Br)c1 | i | i | i | i | nt | nt
O=C(CSc1nc2ccsc2c(=O)n1CCc1ccccc1)c1ccccc1 | i | i | i | i | nt | nt
Cc1nc2ccccn2c1C(=O)NCc1ccc2c(c1)OCO2 | i | i | i | i | nt | nt
CN(C(=O)c1ccn(C)n1)C(Cc1ccccc1)C1CCN(C2CCSC2)CC1 (stereo not drawn) | i | i | i | i | nt | nt
CCCCC[C@H](O)/C=C/[C@@H]1[C@@H](C/C=C\CCCC(=O)NCCCCCNC(=O)CCCCC2SC[C@@H]3NC(=O)N[C@H]23)[C@@H](O)C[C@H]1O (stereo partly drawn) | nt | nt | i | 123.6 | 123.3 | 100.6
Fc1cccc(CN2CCN(Cc3cccnc3)CC2)c1 | i | i | i | 85 | i | i
Cc1ncn(-c2ccc(Nc3ncc4cccc(-c5cnn(C(C)C)c5)c4n3)cc2)n1 | i | 52.1 | i | i | nt | nt
O=C(NN1C(=O)c2ccc(Oc3ccc([N+](=O)[O-])cc3)cc2C1=O)c1ccco1 | i | i | i | 57.5 | i | i
C=CCOC(=O)COc1ccc2c(=O)c(Oc3ccc(OC)cc3)coc2c1 | i | i | i | 75 | i | i
NCCNC(CC(=O)Nc1cccc(Cl)c1Cl)C(=O)O (stereo not drawn) | i | i | i | 85 | i | 33
CC(=O)c1ccc(-n2c(-c3cc(-c4ccco4)[nH]n3)n[nH]c2=S)cc1 | i | i | i | 61 | i | 37
O=C(N/N=C\c1cccc([N+](=O)[O-])c1O)c1cnccn1 | i | i | i | 76.7 | nt | nt
COc1cccc(CN2CCN(S(=O)(=O)c3ccccc3[N+](=O)[O-])CC2)c1 | i | i | i | 66 | i | i
CC(=O)/C(C(=N)N1CCN(Cc2ccccc2)CC1)=C(/C)O | i | i | i | i | nt | nt
COc1cc([N+](=O)[O-])ccc1NC(=S)NCc1ccco1 | i | i | i | i | nt | nt
Cc1cc(O)c(C2=NCCSC(c3ccccc3)C2)c(=O)o1 (stereo not drawn) | i | i | i | i | nt | nt
SMILES | FBW7 activator | TEAD-YAP inh | GPR151 ag | MITF primary | MITF confirm | AlphaScreen intf2
CCSc1nc2scc(C(F)(F)F)n2c(=O)c1C(=O)NCc1ccc(Cl)nc1 | i | i | i | i | nt | nt
CC1=NN(c2cccc(C(=O)O)c2)C(=O)C1 | i | i | i | 60 | i | i
COC(=O)CCNCC(c1ccco1)N1CCCCC1 (stereo not drawn) | i | i | i | 54 | i | i
CC(=O)c1nn(-c2ccc([N+](=O)[O-])cc2)cc1C(=O)c1cccs1 | i | i | i | i | nt | nt
COc1cccc(CN2CCN(C(=O)c3ccco3)CC2)c1OC | i | i | i | 57 | i | i
O=C(NCc1ccco1)c1cc([N+](=O)[O-])ccc1N1CCCCC1 | i | i | i | i | nt | nt
Clc1cc2c(c3ncccc13)OCN(Cc1ccccn1)C2 | i | i | i | 114 | 65 | 88
CC(NC(=O)CNCc1ccccn1)c1ccccc1 (stereo not drawn) | i | i | i | 74 | i | 100
O=C(Cn1[nH]c(=O)c2ccccc2c1=O)NNC(=O)C12CC3CC(CC(C3)C1)C2 | i | i | i | i | nt | nt
